Test results published in PubChem BioAssay (NCI).
Compounds without any hit were thinned out: in the full panel of roughly 83,000, 20% have a hit.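 Single-dose data. Exposure time 48 hours. Values below 10 considered active.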 A number with no mark means an inactive call. Activity calls are given as the source filed them.

Columns and labels:
Experiment in all cases: NCI-60 one-dose screen, 48 h (100 = growth as untreated, 0 = no growth, -100 = all killed)
Conditions in all cases: 10 µM unless noted
NCI-H23 lung = tested on: NCI-H23 lung
NCI-H226 lung = tested on: NCI-H226 lung
NCI-H322M lung = tested on: NCI-H322M lung
HOP-62 NSCLC = tested on: HOP-62 NSCLC
HOP-92 NSCLC = tested on: HOP-92 NSCLC
NCI-H522 lung = tested on: NCI-H522 lung
A549/ATCC NSCLC = tested on: A549/ATCC NSCLC
786-0 renal = tested on: 786-0 renal
COLO 205 colon = tested on: COLO 205 colon
NCI-H460 lung = tested on: NCI-H460 lung

Row | Compound | growth (NCI-H23 lung) | growth (NCI-H226 lung) | growth (NCI-H322M lung) | growth (HOP-62 NSCLC) | growth (HOP-92 NSCLC) | growth (NCI-H522 lung) | growth (A549/ATCC NSCLC) | growth (786-0 renal) | growth (COLO 205 colon) | growth (NCI-H460 lung)
1 | O=C1Nc2ccccc2C12CC(c1ccc(Cl)cc1)=NN2 (centres undefined) | 101% | 86.6% | 110% | 104% | 74.3% | 90.1% | 82.2% | 100% | 108% | 
2 | CC(C)(C)c1nn(-c2ccccc2)c2c1CC1(CN2Cc2ccc3c(c2)OCO3)C(=O)c2ccccc2C1=O | 106% | 110% | 107% | 97.3% | 97.2% | 141% | 79.4% | 98.4% | 108% | 
3 | CC#CC#Cc1cccc(=O)o1 | 40.4% | 74.4% | 50.3% | 110% | 35.3% | 59.2% | 104% | 83.5% | 46.8% | 
4 | CC[C@]12C=CCN3CC[C@@]4(c5ccc(OC)cc5N(C)[C@H]4[C@@](O)(C(=O)OC)[C@@H]1OC(=O)CCC(=O)N[C@@H](Cc1c[nH]c4ccccc14)C(=O)OC)[C@@H]32 | 101% | 104% | 98.5% | 90.1% | 66.8% | 78.6% | 86.8% | 91.5% | 98.8% | 
5 | COc1ccc(/C=C/C(=O)c2c(O)c(C)c(O)c3c2OC2=CC(O)=C(C(C)=O)C(=O)[C@]23C)cc1 | -32.9% (active) | -28.2% (active) | -17.9% (active) | -40% (active) | -18.8% (active) | -32.2% (active) | -26.8% (active) | -29.7% (active) | -74.1% (active) | 
6 | COc1ccc(S(=O)(=O)NCCCNc2nccc(-c3c(-c4cccc(N)c4)nc4sccn34)n2)cc1 | 97.4% | 89.4% | 101% | 117% | 92.8% | 101% | 99.7% | 92.1% | 75.8% | 
7 | CN1Cc2c(cc(CN3CCCCC3)n2C)C(c2ccc(Br)cc2)C1 (centres undefined) | 84.6% | 90.7% |  | 91.1% | 53.9% | 90.5% | 93.8% | 66.5% | 83.1% | 96.9%
8 | O=C(Cn1cc(CN2C(=O)c3ccccc3S2(=O)=O)nn1)Nc1ccc([N+](=O)[O-])cc1Cl | 90% | 91.8% |  | 101% | 107% | 101% | 106% | 105% | 103% | 102%
9 | O=C1C=CC(=O)N1c1ccc(Cc2ccc(N3C(=O)C=CC3=O)cc2)cc1 | 86% | 84.8% |  | 90.5% | 90% | 94.5% | 111% | 97.1% | 115% | 94.8%
10 | N#Cc1ccc(NC(=O)Nc2ccc(Cc3ccc(NC(=O)Nc4ccc(C#N)cc4)cc3)cc2)cc1 | -4.62% (active) | 37.7% | 63.3% | 50.2% | 46.8% | 28.2% | 41.3% | 49.3% | 29.5% | 
11 | O=C(O)c1ccc(=O)[nH]n1 | 103% | 107% |  | 111% | 87.9% | 106% | 116% | 116% | 111% | 112%
12 | COc1ccc(S(=O)(=O)NCCNc2nccc(-c3c(-c4cccc([N+](=O)[O-])c4)nc4sccn34)n2)cc1 | 93.1% | 82.2% |  | 99.3% | 87.5% | 86% | 80.2% | 87.9% | 95.1% | 87.3%
13 | CCNS(=O)(=O)c1ncnc2nc[nH]c12 | 97.1% | 120% |  | 105% | 98.6% | 88.5% | 119% | 104% | 112% | 
14 | COc1ccc(-c2nc(Nc3cc(C)[nH]n3)c3ccccc3n2)cc1 | 60.2% | 41.2% |  | 43.2% | 3.24% (active) | 8.31% (active) | 23.9% | 50% | 3.04% (active) | 28.5%
15 | Oc1ccc(Nc2nccc(-c3ccc4ccccc4c3)n2)cc1 | 30.7% | 60.9% |  | 36.9% | 89.5% | 30.9% | 14.1% | 40.1% | 98% | 14.8%
16 | COc1ccc(-c2cc(=O)[nH]c3c(OC)c4ccccc4c(OC)c23)cc1 | 19.2% | 39.9% |  | 36.8% | 73.9% | -17.2% (active) | 23.6% | 34.5% | -58.8% (active) | 8.71% (active)
17 | Cc1cc(OCc2ccc(C(F)(F)F)cc2)c2c(c1)C(=O)C=C(NCCN1CCCC1)C2=O | 84.5% | 93% |  | 83.1% | 60.1% | 87.6% | 54.3% | 58.5% | -77.4% (active) | 43.9%
18 | COC1=CC(=O)C(OC)=C(OC)C1=O | 90.5% | 86.7% |  | 92.6% | 109% | 100% | 114% | 93.4% | 114% | 96.6%
19 | CCN(CC)Cc1cc(Nc2c3ccc(Cl)cc3nc3c(C)cccc23)ccc1O | -75.5% (active) | -28.1% (active) |  | -74.6% (active) | -62.7% (active) | -77.2% (active) | -15.5% (active) | -91.6% (active) | -92.4% (active) | 
20 | COc1ccc(C(=O)c2sc3nc(-c4ccccc4OC)ccc3c2N)cc1OC | 63.2% | 63% |  | 95.3% | 56.4% | 50.3% | 64.6% | 64.1% | 102% | 51.7%
21 | C=C1C(=O)O[C@H]2[C@H]1CC/C(Cn1cc(Cn3ccc4ccccc43)nn1)=C\CC[C@@]1(C)O[C@@H]21 | 45.6% | 76.8% |  | 77.5% | -36.3% (active) | -60.6% (active) | 62% | -19.5% (active) | -71.4% (active) | 86.5%
22 | O=C(O)c1cccnc1Br | 98.1% | 99.8% |  | 96.2% | 115% | 84.8% | 101% | 90.2% | 115% | 113%
23 | Nc1c(C(=O)Nc2ccccc2)sc2nc3c(cc12)CN(CCc1ccccc1)CC3 | 84.2% | 89.8% |  | 99.2% | 75.5% | 86.1% | 107% | 101% | 116% | 100%
24 | O=[N+]([O-])c1cccc(-c2nc3sccn3c2-c2ccnc(NCCCNS(=O)(=O)c3ccc(Br)cc3)n2)c1 | 41.4% | 41% |  | 74.7% | 78% | 37.4% | 53.8% | 75.5% | 41.3% | 
25 | CC#Cc1nc2ccccc2c(=O)[nH]1 | 80.6% | 64.5% |  | 58.3% | 92.7% | 52.6% | 72.2% | 42% | 78.7% | 73%
26 | CN1CCN(Cc2ccc(NC(=O)c3[nH]ncc3Nc3ncnc4c3CCC4)cc2)CC1 | 5.19% (active) | 9.05% (active) |  | 22.6% | -33% (active) | 13.7% | 17.2% |  | -37.5% (active) | 6.72% (active)
27 | O=C(O)C(O)C(O)C(=O)O.[NH-]C1CCCCC1[NH-].[Pt+2] (centres undefined) | 107% | 102% |  | 98.8% | 100% | 93.5% | 111% | 99.9% | 106% | 103%
